MITF act – increases MITF-driven TRPM1 promoter luciferase signal. SK-MEL-5 TRPM1-promoter luciferase, 24 h; % of positive control, neutral wells = 0. activation, % at 12.5 µM. 300,000 compounds, 0.75% hits. AID 588334;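 active = mean activation of at least 80% with every replicate also reaching 80%; inconclusive = mean reaches 80% but some replicate falls short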;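 note: 0% = neutral control wells and 100% = parthenolide positive control wells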
TWEAK-Fn14 inh – inhibitors of TWEAK-Fn14 interaction signaling | TWEAK-stimulated Fn14 reporter cells, luciferase luminescence, 8 h | inhibition, % at 10 µM | 360,000 compounds, 2% hits | AID 1159606; in the data active = inhibition above about 50%
TROY NFkB inh – blocks TROY-dependent signaling in reporter cells; Q293 LMP1-TROYcd NF-kB luciferase reporter, 4 h; inhibition, % at 10 µM; 360,000 compounds, 0.98% hits;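 active = compounds whose plate-normalised and pattern-corrected inhibition of the luciferase reporter signal at the single screening dose is 50% or more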
LGR2 inh – blocks bursicon-induced cAMP signaling via Drosophila LGR2; HEK293 LGR2, CRE-luciferase, bursicon-stimulated, 4 h; inhibition, % at 9.99 µM; 380,000 compounds, 0.35% hits;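 active = drop in luminescence signal, shown as inhibition above about 50% in the replicate tests, limit read from the data, passing the limit was not always enough; inconclusive = probably only some replicates passing the limit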;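 note: agonist challenge used bursicon conditioned medium at about half maximal strength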
TRPM1 prom inh – reduces MITF-dependent TRPM1 promoter luciferase signal | SK-MEL-5 TRPM1 promoter luciferase, 24 h | 330,000 compounds, 0.83% hits | inhibition, % at 12.5 µM;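 active = mean inhibition across replicates of 60% or more, whatever share of single replicates reaches that level; inconclusive = some that reach 60%, reason not given; inactive = mean inhibition across replicates below 60%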
LMP1 NFkB inh – Epstein-Barr LMP1 NF-kappaB reporter inhibition. LMP1-induced NF-kappaB luciferase reporter cells, luminescence. inhibition, % at 12.5 µM. 350,000 compounds, 0.69% hits. AID 504558; in the data active = inhibition above about 41%; inconclusive = no clear call, values can overlap the other calls;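 note: 0% = neutral control wells and 100% = reference inhibitor control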
The depositor's hits bear a star; ? = inconclusive; · = no result given. Only some compounds are listed: those with a hit (about 3% of all), similar ones and a draw of the others.

SMILES | MITF act | TWEAK-Fn14 inh | TROY NFkB inh | LGR2 inh | TRPM1 prom inh | LMP1 NFkB inh
COCc1cc(CN2CCN(Cc3ccsc3)C(CCO)C2)ccc1OC (stereo unspecified) | 15 | 19 | 3 | 2 | -13 | -11
O=C(Nc1ccc2c(c1)OCCO2)c1cnc2ccccn2c1=O | -12 | 70* | -20 | · | 14 | 28
O=C(NCc1cccs1)c1cc(-c2cccs2)on1 | 61 | -34 | -41 | -45 | -71 | -2
O=C(/C=C/Nc1cccc(C(F)(F)F)c1)C(F)(F)F | 6 | -1 | 16 | 7 | -3 | 65*
Cc1ccc(NC(=O)c2ccc(CN3CCN(C)CC3)cc2)cc1Nc1nccc(-c2cccnc2)n1 | 22 | -8 | -12 | 7 | -19 | 77*
C/C(NC(=O)c1ccccc1F)=C1\C(=O)C[C@@H]2[C@H]1C2(C)C | · | -11 | -39 | -67 | -50 | -31
CC(C)CCNC(=O)CN(C(=O)CCC(=O)Nc1nccs1)c1ccc2c(c1)OCCO2 | -14 | 78* | 69* | 7 | 17 | 17
c1ccc(Nc2nnc(-c3cccnc3)s2)cc1 | 40 | 51* | -6 | -43 | -37 | -3
Cc1ccccc1S(=O)(=O)NCC[C@@H]1CC[C@H](NS(=O)(=O)c2ccccc2C)[C@@H](CO)O1 | · | · | · | -3 | · | ·
COc1cccc(-c2nnc3sc(C4CCCCC4)nn23)c1 | · | 64* | 52* | · | 0 | 45*
CCSc1nc2ccccc2n1C(=O)/C=C/c1ccc(OC)c(OC)c1 | -76 | 100* | 39 | ? | 76* | 82*
COc1ccc(CNc2nc3nc(C)cc(C)n3n2)cc1OC | · | 10 | -6 | · | 1 | -30
COc1cccc(S(=O)(=O)Nc2ccc3c(c2)OC[C@H](C)NC[C@H](C)[C@@H](OC)CN(C)C3=O)c1 | · | · | · | -3 | · | ·
O=C(NC(NC(=S)Nc1cccc(Cl)c1)C(Cl)(Cl)Cl)OCc1ccccc1 (stereo unspecified) | -5 | 54* | 58* | 5 | 9 | -1
CC[C@@H](C)[C@H](CNC)NC[C@@H](Cc1cccc2ccccc12)NCCc1cccc(C(F)(F)F)c1 | -98 | -56 | -9 | 14 | 98* | -6
CC1=C(C)/C(=N\OS(=O)(=O)c2ccc(C)cc2)C=CC1=O | -41 | 93* | -17 | -32 | 48 | -6
CCCN(CCC)c1nc(Cl)nc(NCc2ccco2)n1 | 16 | 75* | 7 | · | -37 | 4
O=C(COC(=O)c1cccnc1Cl)NCC1CCCO1 (stereo unspecified) | -1 | -8 | -1 | -11 | 2 | -8
C=CCn1c2ccccc2c(=O)c2cc(C#CC[C@@H](C)O)ccc21 | 94* | -132 | -122 | -97 | -89 | -25
COc1ccc2c3c([nH]c2c1)[C@H](CO)N(C(=O)c1ccc(F)cc1)CC31CCN(S(=O)(=O)c2cccs2)CC1 | · | · | · | 5 | · | ·
O=C(CSc1nccc(=O)[nH]1)Nc1ccc2ccccc2c1 | 1 | 28 | 35 | 6 | 1 | -6
c1cc(CNc2ccc3c(c2)OCCO3)ccn1 | -10 | 81* | 62* | ? | 10 | 21
Cc1ccc(C)c(/C=C/C(=O)c2ccccc(=O)c2O)c1 | -34 | 32 | 5 | 10 | 30 | -111
CCn1c(=O)c([N+](=O)[O-])c(NCCN(C)C)c2ccccc21 | 3 | 9 | -2 | 2 | -4 | 2
Cc1nn(-c2ccccc2)c2[nH]c(=O)c(CNc3ccc4c(c3)OCCO4)cc12 | -3 | 58* | 66* | · | 0 | 2
SMILES | MITF act | TWEAK-Fn14 inh | TROY NFkB inh | LGR2 inh | TRPM1 prom inh | LMP1 NFkB inh
CCN(CC)C(=O)OCc1c(-c2ccccc2)ncc2ccccc12 | 102* | -7 | 6 | -13 | -100 | -11
COCCn1c(C)cc(C(=O)COc2nc3ccccc3nc2C)c1C | -15 | 19 | -16 | · | 16 | 11
C=C(C(=O)c1ccccc1)C(C)C(=C)C(=O)c1ccccc1 | -94 | 94* | 1 | · | · | -48
COc1ccc(NC(=O)N(C)C[C@@H]2Oc3ccc(NS(=O)(=O)c4ccc(OC)cc4)cc3CC(=O)N([C@@H](C)CO)C[C@H]2C)cc1 | · | · | · | 2 | · | ·
CC1=NOC(=O)/C1=C\c1ccc(-c2ccc(Br)cc2C(=O)O)o1 | 9 | -2 | -15 | 18 | -7 | -4
Cc1ccnc(NC(=O)Nc2ccc3c(c2)N(C)C(=O)CS3)c1 | 187* | 52* | -13 | 11 | -174 | -76
CC(C)(O)[C@H]1Cc2cc3ccc(=O)oc3cc2O1 | 98* | -13 | -32 | -20 | -91 | -1
Cc1sc2ncnc(N3CCC(C(=O)N(C)CC(=O)Nc4ccc(Cl)c(C(F)(F)F)c4)CC3)c2c1C | -7 | 51* | 58* | -15 | 7 | 11
Cc1ccc(CC(=O)O/N=C(\N)c2ccccn2)cc1 | 28 | -2 | -16 | -47 | -26 | -17
CCOC(=O)N1CCN(C(=O)CSc2ccc(-c3ccc(OC)c(OC)c3)nn2)CC1 | 10 | -7 | -10 | -18 | -8 | 8
N/C(=N\OC(=O)c1cccc([N+](=O)[O-])c1)c1ccccn1 | 10 | 23 | 9 | 13 | -8 | 12
COc1ccc(/C=N/Nc2ccccn2)c(OC)c1OC | 33 | -42 | -14 | -29 | -33 | -1
CCCCNc1c(-c2cccc(-c3cc(C(C)=O)cs3)c2)nc2ccc(C)cn12 | 1 | 40 | 25 | ? | 5 | 13
COc1cc(/C=C2\SC(=N)N(c3ccc(F)cc3)C2=O)ccc1O | 11 | 52* | 14 | -29 | -11 | -3
COc1cccc(-c2ccc([C@H]3[C@@H](CO)N(C(=O)c4ccccn4)[C@H]3C#N)cc2)c1 | · | · | · | 66* | · | ·
Cc1ccc(-c2noc(COc3ccccc3C)n2)cc1 | · | -24 | -51 | · | -43 | -8
CC(C)C#Cc1ccc2c(c1)O[C@@H](CN(C)Cc1ccncc1)[C@H](C)CN([C@@H](C)CO)S2(=O)=O | · | · | · | -17 | · | ·
O=C1/C(=C\c2cc(Cl)c(O)c(Cl)c2)SC(=S)N1Cc1ccccc1 | -6 | 61* | 70* | 0 | 5 | 12
Cc1sc2nc(SCC(=O)Nc3ccc(Cl)c(C(=O)O)c3)[nH]c(=O)c2c1C | 17 | 52* | 25 | 12 | -15 | 2

Screening data from PubChem BioAssay.
